According to PubChem BioAssay (NCATS):
Records with an inconclusive call do not appear. Where a call stands in place of a potency, no number is given. The source made the active and inactive calls. The call rests on the fitted dose curve; in most records, active means well fitted curve in the direction sought with a large enough effect; inconclusive means small, poorly fitted or top-dose-only effect, or another doubt; inactive means no such curve, though single readings can be large; an effect the other way counts as inactive or inconclusive.

How the values were obtained:
[1] = qHTS of pediatric cancer cell lines to identify multiple opportunities for drug repurposing: Primary screen for SK-N-MC cells (AID 1347093); further: potency means the concentration at half of the fitted maximal effect
Outline: (§1)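 Metabolically active cells were quantified by ATP-dependent luminescence (CellTiter-Glo, 15 min at room temperature) following 48 h treatment. Cells had been plated at 500-1,000 per well and settled for 5 h beforehand.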

[2] = qHTS of pediatric cancer cell lines to identify multiple opportunities for drug repurposing: Primary screen for BT-37 cells (AID 1347094); further: potency means the concentration at half of the fitted maximal effect
Outline: (§2)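 Viability was measured as metabolically active cells after 48 hours of treatment, read by CellTiter-Glo luminescence. Compounds were tested at multiple final concentrations, giving concentration-response curves.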

[3] = qHTS of pediatric cancer cell lines to identify multiple opportunities for drug repurposing: Primary screen for NB-EBc1 cells (AID 1347095); further: potency means the concentration at half of the fitted maximal effect
Outline: as §2

[4] = qHTS of pediatric cancer cell lines to identify multiple opportunities for drug repurposing: Primary screen for NB1643 cells (AID 1347099); further: nearly all actives have a fitted effect of over 50% in size; further: potency means the concentration at half of the fitted maximal effect
Outline: as §2

[5] = qHTS of pediatric cancer cell lines to identify multiple opportunities for drug repurposing: Primary screen for LAN-5 cells (AID 1347100); further: potency means the concentration at half of the fitted maximal effect
Outline: (§3)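 Cells (500-1,000/well) in growth media were settled 5 h at 37 degrees C, then given compounds for 48 h. Viability was read as CellTiter-Glo luminescence. Primary runs used MIPE at 11 points (0.78 nM-46 µM) and NPC at 8 points (0.59 nM-46 µM); follow-ups used 11 points.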

[6] = qHTS of pediatric cancer cell lines to identify multiple opportunities for drug repurposing: Primary screen for Rh18 cells (AID 1347102); further: nearly all actives have a fitted effect of over 65% in size; further: potency means the concentration at half of the fitted maximal effect
Outline: as §3

[7] = qHTS of pediatric cancer cell lines to identify multiple opportunities for drug repurposing: Primary screen for OHS-50 cells (AID 1347103); further: nearly all actives have a fitted effect of over 40% in size; further: potency means the concentration at half of the fitted maximal effect
Outline: (§4)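 Cells (500-1,000/well) rested 5 h, then received compounds for 48 h; metabolically active cells were measured by CellTiter-Glo luminescence. Final concentrations spanned up to 46 µM (MIPE, 11-point) or 0.59 nM-46 µM (NPC, 8-point) in primary screens, 11-point in follow-ups.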

[8] = qHTS of pediatric cancer cell lines to identify multiple opportunities for drug repurposing: Primary screen for control Hh wild type fibroblast cells (AID 1347106);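 further: series mostly up to about 46 µM; a drop in luminescence marks cytotoxicity and a rise apparent proliferation; nearly all actives have a fitted effect of over 55% in size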
Outline: as §3

[9] = qHTS of pediatric cancer cell lines to identify multiple opportunities for drug repurposing: Primary screen for Rh30 cells (AID 1347107); further: series mostly up to about 46 µM; nearly all actives have a fitted effect of over 75% in size
Outline: as §3

[10] = qHTS of pediatric cancer cell lines to identify multiple opportunities for drug repurposing: Primary screen for A673 cells (AID 1347092); further: nearly all actives have a fitted effect of over 45% in size
Outline: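 Luminescence from CellTiter-Glo, taken after 15 min at room temperature, served as the proxy for metabolically active cells following 48 h treatment. Both potency and efficacy were taken from curves fitted to the titration data.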

[11] = qHTS of pediatric cancer cell lines to identify multiple opportunities for drug repurposing: Primary screen for Saos-2 cells (AID 1347097); further: nearly all actives have a fitted effect of over 40% in size; further: potency means the concentration at half of the fitted maximal effect
Outline: as §2

[12] = qHTS of pediatric cancer cell lines to identify multiple opportunities for drug repurposing: Primary screen for SK-N-SH cells (AID 1347098); further: nearly all actives have a fitted effect of over 65% in size; further: potency means the concentration at half of the fitted maximal effect
Outline: as §4

[13] = qHTS of pediatric cancer cell lines to identify multiple opportunities for drug repurposing: Primary screen for BT-12 cells (AID 1347101); further: nearly all actives have a fitted effect of over 25% in size; further: potency means the concentration at half of the fitted maximal effect
Outline: as §4

[14] = qHTS of pediatric cancer cell lines to identify multiple opportunities for drug repurposing: Primary screen for RD cells (AID 1347104); further: nearly all actives have a fitted effect of over 55% in size; further: potency means the concentration at half of the fitted maximal effect
Outline: as §2

[15] = qHTS of pediatric cancer cell lines to identify multiple opportunities for drug repurposing: Primary screen for MG 63 (6-TG R) cells (AID 1347105); further: nearly all actives have a fitted effect of over 50% in size; further: potency means the concentration at half of the fitted maximal effect
Outline: as §2

[16] = qHTS of pediatric cancer cell lines to identify multiple opportunities for drug repurposing: Primary screen for Rh41 cells (AID 1347108);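 further: series mostly up to about 46 µM; luminescence drop marks cytotoxic hits; nearly all actives have a fitted effect of over 70% in size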
Outline: as §2

[17] = qHTS of pediatric cancer cell lines to identify multiple opportunities for drug repurposing: Confirmatory screen for NB1643 cells (AID 1347109); further: nearly all actives have a fitted effect of over 45% in size
Outline: as §3

[18] = qHTS of pediatric cancer cell lines to identify multiple opportunities for drug repurposing: Primary screen for U-2 OS cells (AID 1347096); further: nearly all actives have a fitted effect of over 50% in size
Outline: as §3

[19] = qHTS of pediatric cancer cell lines to identify multiple opportunities for drug repurposing: Confirmatory screen for SK-N-MC cells (AID 1347111);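 further: potency means the concentration at half of the fitted maximal effect; cells exposed to compound for 48 h before the readout; nearly all actives have a fitted effect of over 70% in size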
Outline: as §1

SMILES: Nc1ccc(C(=O)Nc2ccccc2N)cc1
- Potency [1]: 3.76 µM (active)
- Potency [2]: 17.4 µM (active)
- Potency [3]: 3.76 µM (active)
- Potency [4]: 7.5 µM (active)
- Potency [5]: 6.68 µM (active)
- Potency [6]: 16.8 µM (active)
- Potency [7]: 6.17 µM (active)
- Potency [8]: inactive
- Potency [9]: inactive

SMILES: CC(=O)Oc1ccc(C(c2ccc(OC(C)=O)cc2)c2ccccn2)cc1
- Potency [10]: inactive
- Potency [2]: inactive
- Potency [3]: inactive
- Potency [11]: inactive
- Potency [12]: inactive
- Potency [4]: inactive
- Potency [5]: inactive
- Potency [13]: inactive
- Potency [6]: inactive
- Potency [14]: inactive
- Potency [15]: 0.211 µM (active)
- Potency [9]: inactive
- Potency [16]: inactive
- Potency [17]: inactive

SMILES: O=S1(=O)c2cccc3cccc(c23)N1CCCN1CCN(c2ccc(F)cc2)CC1
- Potency [10]: inactive
- Potency [2]: inactive
- Potency [3]: inactive
- Potency [18]: inactive
- Potency [11]: inactive
- Potency [4]: inactive
- Potency [13]: inactive
- Potency [6]: inactive
- Potency [14]: inactive
- Potency [15]: inactive
- Potency [8]: inactive
- Potency [9]: inactive
- Potency [16]: inactive

SMILES: CCCCCCc1ccc(O)cc1O
- Potency [1]: inactive
- Potency [2]: inactive
- Potency [18]: inactive
- Potency [4]: inactive
- Potency [5]: inactive
- Potency [13]: inactive
- Potency [6]: inactive
- Potency [14]: inactive
- Potency [15]: inactive
- Potency [8]: inactive
- Potency [9]: inactive
- Potency [16]: inactive

SMILES: CC(=O)N(O)CCCCCNC(=O)CCC(=O)N(O)CCCCCNC(=O)CCC(=O)N(O)CCCCCN
- Potency [10]: inactive
- Potency [2]: 12.3 µM (active)
- Potency [18]: inactive
- Potency [11]: inactive
- Potency [12]: 5.45 µM (active)
- Potency [13]: 12.3 µM (active)
- Potency [7]: 13.8 µM (active)

SMILES: CCCSS/C(CCO)=C(\C)N(C=O)Cc1cnc(C)nc1N
- Potency [1]: 15 µM (active)
- Potency [2]: inactive
- Potency [3]: 16.8 µM (active)
- Potency [18]: inactive
- Potency [13]: inactive
- Potency [6]: inactive
- Potency [7]: 21.9 µM (active)
- Potency [8]: inactive
- Potency [9]: inactive

SMILES: Cc1c(C)n(Cc2ccccc2)c2ccc(C(=O)OCCN(C)C)cc12
- Potency [10]: inactive
- Potency [2]: inactive
- Potency [18]: inactive
- Potency [4]: inactive
- Potency [5]: inactive
- Potency [14]: inactive
- Potency [8]: inactive
- Potency [9]: inactive
- Potency [16]: inactive

SMILES: Oc1c(Cl)cc(Cl)cc1Sc1cc(Cl)cc(Cl)c1O
- Potency [10]: inactive
- Potency [2]: inactive
- Potency [18]: inactive
- Potency [13]: inactive
- Potency [6]: inactive
- Potency [14]: inactive
- Potency [8]: inactive
- Potency [9]: inactive
- Potency [16]: inactive

SMILES: CCN(CC)CCOC(=O)C(c1ccccc1)C1CCCCC1 (centres undefined)
- Potency [10]: inactive
- Potency [18]: inactive
- Potency [11]: 23.7 µM (active)
- Potency [12]: 30.7 µM (active)
- Potency [4]: inactive
- Potency [5]: inactive
- Potency [6]: inactive
- Potency [7]: 21.9 µM (active)
- Potency [15]: inactive
- Potency [8]: inactive
- Potency [9]: inactive

SMILES: COc1ccc(CCN2CCC(Nc3nc4ccccc4n3Cc3ccc(F)cc3)CC2)cc1
- Potency [2]: 30.9 µM (active)
- Potency [12]: 6.12 µM (active)
- Potency [5]: 23.7 µM (active)
- Potency [7]: 30.9 µM (active)
- Potency [14]: 26.6 µM (active)
- Potency [15]: 16.8 µM (active)

SMILES: CC(C)N=C(N)/N=C(\N)Nc1ccc(Cl)cc1
- Potency [2]: inactive
- Potency [3]: inactive
- Potency [18]: inactive
- Potency [4]: inactive
- Potency [5]: inactive
- Potency [15]: inactive
- Potency [8]: inactive
- Potency [9]: inactive
- Potency [16]: inactive

SMILES: COC1=CC(=O)C[C@@H](C)[C@]12Oc1c(Cl)c(OC)cc(OC)c1C2=O
- Potency [3]: 11.9 µM (active)
- Potency [18]: inactive
- Potency [4]: inactive
- Potency [14]: inactive
- Potency [8]: inactive
- Potency [9]: inactive

SMILES: CC(=O)Oc1ccc2c(c1)CC[C@@H]1[C@@H]2CC[C@]2(C)[C@@H](O)CC[C@@H]12
- Potency [18]: inactive
- Potency [11]: 23.7 µM (active)
- Potency [4]: inactive
- Potency [6]: inactive
- Potency [14]: inactive
- Potency [15]: inactive
- Potency [8]: inactive
- Potency [9]: inactive
- Potency [16]: inactive
- Potency [19]: 6.57 µM (active)

SMILES: C=C(CC)C(=O)c1ccc(OCC(=O)O)c(Cl)c1Cl
- Potency [1]: 18.8 µM (active)
- Potency [3]: 21.1 µM (active)
- Potency [12]: 17.2 µM (active)
- Potency [6]: inactive
- Potency [7]: inactive
- Potency [15]: 21.1 µM (active)
- Potency [8]: inactive
- Potency [9]: inactive

SMILES: CCCCCC=CCC=CCCCCCCCC(=O)OCC
- Potency [2]: inactive
- Potency [18]: inactive
- Potency [4]: inactive
- Potency [5]: inactive
- Potency [13]: inactive
- Potency [6]: inactive
- Potency [7]: inactive
- Potency [14]: inactive
- Potency [15]: inactive
- Potency [8]: inactive
- Potency [9]: inactive
- Potency [16]: inactive

SMILES: C=C1C(=C/C=C2\CCC[C@]3(C)[C@@H]([C@H](C)/C=C/[C@@H](O)C4CC4)CC[C@@H]23)C[C@@H](O)C[C@@H]1O
- Potency [6]: inactive
- Potency [7]: 30.9 µM (active)
- Potency [14]: inactive
- Potency [15]: inactive
- Potency [9]: inactive
- Potency [16]: inactive

SMILES: CC(=O)c1ccc2c(c1)N(CCCN1CCC(CCO)CC1)c1ccccc1S2
- Potency [1]: inactive
- Potency [3]: inactive
- Potency [11]: inactive
- Potency [4]: inactive
- Potency [5]: inactive
- Potency [15]: inactive
- Potency [9]: inactive
- Potency [16]: inactive

SMILES: CC(=O)N/N=C/c1ccc([N+](=O)[O-])o1
- Potency [18]: inactive
- Potency [8]: inactive
- Potency [9]: inactive

SMILES: C#C[C@]1(OC(C)=O)CC[C@H]2[C@@H]3CCC4=C[C@@H](OC(C)=O)CC[C@@H]4[C@H]3CC[C@@]21C
- Potency [12]: inactive
- Potency [4]: inactive
- Potency [6]: inactive
- Potency [7]: 15.5 µM (active)
- Potency [15]: inactive
- Potency [9]: inactive
- Potency [16]: inactive

SMILES: CN1CCN(CCCN2c3ccccc3Sc3ccc(S(=O)(=O)N(C)C)cc32)CC1
- Potency [3]: inactive
- Potency [18]: inactive
- Potency [12]: 15.4 µM (active)
- Potency [4]: inactive
- Potency [6]: 23.7 µM (active)
- Potency [7]: 24.6 µM (active)
- Potency [8]: inactive
- Potency [9]: inactive
- Potency [16]: inactive

SMILES: CCCCOc1cc(C(=O)NCCN(CC)CC)c2ccccc2n1
- Potency [3]: inactive
- Potency [18]: inactive
- Potency [11]: inactive
- Potency [6]: inactive
- Potency [7]: inactive
- Potency [15]: inactive
- Potency [9]: inactive
- Potency [16]: inactive

SMILES: C[C@@H]1CN(CCCn2c3ccccc3c3ccccc32)C[C@H](C)N1
- Potency [3]: inactive
- Potency [18]: inactive
- Potency [12]: 9.7 µM (active)
- Potency [4]: inactive
- Potency [14]: 26.6 µM (active)
- Potency [15]: inactive
- Potency [8]: inactive
- Potency [9]: inactive
- Potency [16]: inactive
